These results are taken from ChEMBL document CHEMBL4513141, “CO-ADD screening of NIH (USA) - Clinical Collection” (2021).

One assay relates to Klebsiella pneumoniae. Conditions: Concentration 20 uM; ASSAY_TEST Inhibition of Bacterial Growth; detection method Absorption (OD600); MEDIA CAMHB; plate type 384well; NBS; CORNING #3640; time 18 hr.
The subject of the next assay is Candida albicans. As to conditions: 20 µM.
For a further assay, the system named is Cryptococcus neoformans. As to conditions: Concentration 20 uM; ASSAY_TEST Inhibition of Fungal Growth; detection method Resazurin; Absorption (OD600-OD570); plate type 384well; NBS; CORNING #3640. (Alamar Blue is a resazurin reagent that responds to reducing activity.)

Results with a measured potency or affinity are listed apart.

The Inhibition is the drop in the measured response relative to a control, in per cent. On to `CC(=CCC1=C(C)C(=O)c2ccccc2C1=O)CCCC(C)CCCC(C)CCCC(C)C` (stereo unspecified), for which the figures for the Inhibition with Klebsiella pneumoniae, with Candida albicans and with Cryptococcus neoformans were 6.75%, 3.2% and 1.23%, respectively.

On to `CCCc1nc(C)c2c(O)nc(-c3cc(S(=O)(=O)N4CCN(CC)CC4)ccc3OCC)nn12.O=C(O)CC(O)(CC(=O)O)C(=O)O`, for which the Inhibition in the assay with Klebsiella pneumoniae is 10.86%; in the assay with Candida albicans, 4.67%; in the assay on Cryptococcus neoformans, -15.39%.

Take `CS(=O)(=O)c1ccc(C2=C(c3ccccc3)C(=O)OC2)cc1` [ROFECOXIB]: the Inhibition in the assay with Klebsiella pneumoniae was 8.3%; in the assay on Candida albicans, 2.84%; in the assay with Cryptococcus neoformans, -2.65%.

On to `Cn1nnc2c(C(N)=O)ncn2c1=O` [TEMOZOLOMIDE], for which the Inhibition was 7.88% in the assay on Klebsiella pneumoniae, 1.91% in the assay with Candida albicans and -1.17% with Cryptococcus neoformans.

`NC(=O)c1cccnc1` [NIACINAMIDE]: the Inhibition in the assay with Klebsiella pneumoniae was 11.31%; in the assay on Candida albicans it was 2.62%; in the assay on Cryptococcus neoformans, -0.49%.

As to `O=C1[C@H](CC[C@H](O)c2ccc(F)cc2)[C@@H](c2ccc(O)cc2)N1c1ccc(F)cc1` [EZETIMIBE], the Inhibition in the assay with Klebsiella pneumoniae was 2.21%; with Candida albicans, -1%; with Cryptococcus neoformans, -1.78%.

Consider `CC(CCCCC(=O)Nc1ccc(C(F)(F)F)cc1)NCCc1c[nH]cn1.O=C(O)/C=C\C(=O)O.O=C(O)/C=C\C(=O)O` (stereo unspecified), for which the Inhibition was 6.44% in the assay on Klebsiella pneumoniae, 2.76% in the assay with Candida albicans and -4.87% with Cryptococcus neoformans.

With `CSc1nc2cc(Cl)c(Oc3cccc(Cl)c3Cl)cc2[nH]1` [TRICLABENDAZOLE], the Inhibition in the assay on Klebsiella pneumoniae is -0.37%; in the assay with Candida albicans, 7.82%; in the assay on Cryptococcus neoformans it was -2.96%.

In the case of `NS(=O)(=O)Cc1noc2ccccc12` [ZONISAMIDE], the Inhibition with Klebsiella pneumoniae was 12.91%; in the assay with Candida albicans, 3.7%; in the assay on Cryptococcus neoformans, -5.53%.

In the case of `CN(C)CC[C@@H](c1ccc(Cl)cc1)c1ccccn1.O=C(O)/C=C\C(=O)O` [DEXCHLORPHENIRAMINE MALEATE], the results for the Inhibition in the assay on Klebsiella pneumoniae, in the assay with Candida albicans and in the assay with Cryptococcus neoformans were 21.61%, 2.45% and -7.42%, respectively.

In the case of `Nc1nc2c(ncn2COCCO)c(=O)[nH]1` [ACYCLOVIR], the Inhibition in the assay with Klebsiella pneumoniae was 6.29%; in the assay with Candida albicans, 4.6%; in the assay with Cryptococcus neoformans, -1.27%.

As for `CCN(CC)C(=O)[C@]1(c2ccccc2)C[C@@H]1CN.Cl` [1R,2S-MILNACIPRAN HYDROCHLORIDE], the Inhibition was 12.52% with Klebsiella pneumoniae, 0.44% in the assay on Candida albicans and -10.1% with Cryptococcus neoformans.

Regarding `O=C1C(c2c(O)[nH]c3ccccc23)=Nc2ccccc21`, the Inhibition with Klebsiella pneumoniae is 6.26%; in the assay with Candida albicans it was 9.69%; with Cryptococcus neoformans it was -4.77%.

As to `COc1ccc(CN2CCN(C(c3ccc(F)cc3)c3ccc(F)cc3)CC2)c(OC)c1OC.Cl.Cl`, the Inhibition in the assay with Klebsiella pneumoniae is -0.73%; with Candida albicans, 2.16%; in the assay on Cryptococcus neoformans, -36.76%.

As to `CN(C)CCOC(c1ccc(Cl)cc1)c1ccccn1.O=C(O)/C=C\C(=O)O` (stereo unspecified) [CARBINOXAMINE MALEATE], the Inhibition was 12.89% in the assay with Klebsiella pneumoniae, 0.99% with Candida albicans and 0.28% in the assay with Cryptococcus neoformans.

On to `CNCCCC12CCC(c3ccccc31)c1ccccc12.Cl` [MAPROTILINE HYDROCHLORIDE], for which the results for the Inhibition with Klebsiella pneumoniae, in the assay on Candida albicans and with Cryptococcus neoformans were 10.44%, 3.58% and -10.89%, respectively.

Take `COc1cc(C(=O)NC2CCCNC2)cc(OC)c1OC` (stereo unspecified) [TROXIPIDE]: the Inhibition in the assay on Klebsiella pneumoniae was determined as 14.93%; in the assay on Candida albicans, 5.32%; with Cryptococcus neoformans, 0.51%.

As for `CS(=O)(=O)O.Cc1c(O)cccc1C(=O)N[C@@H](CSc1ccccc1)[C@H](O)CN1C[C@H]2CCCC[C@H]2C[C@H]1C(=O)NC(C)(C)C` [NELFINAVIR MESYLATE], the Inhibition in the assay on Klebsiella pneumoniae was 0.71%; with Candida albicans, 0.96%; in the assay on Cryptococcus neoformans it was -18.17%.

As to `OCc1cc(C(O)CNCCCCCCOCCCCc2ccccc2)ccc1O` (stereo unspecified) [SALMETEROL], the Inhibition in the assay on Klebsiella pneumoniae was 16.35%; in the assay on Candida albicans it was 5.42%; in the assay with Cryptococcus neoformans it was -8.37%.

As for `Cc1ccsc1C(=CCCN1CCC[C@@H](C(=O)O)C1)c1sccc1C.Cl` [TIAGABINE HYDROCHLORIDE], the Inhibition with Klebsiella pneumoniae is 9.25%; with Candida albicans, 1.98%; in the assay with Cryptococcus neoformans, -3.18%.

Take `CCc1cc(C(N)=S)ccn1` [ETHIONAMIDE]: the values for the Inhibition with Klebsiella pneumoniae, with Candida albicans and in the assay with Cryptococcus neoformans were 13.14%, 1.99% and -7.71%, respectively.

Consider `O=c1c(-c2ccccc2)c1-c1ccccc1` [DIPHENCYPRONE], for which the Inhibition in the assay with Klebsiella pneumoniae is -5.06%; in the assay with Candida albicans it was 5.88%; in the assay with Cryptococcus neoformans, 10.54%.

On to `Clc1ccc2c(c1)C(N1CCNCC1)=Nc1ccccc1O2` [AMOXAPINE], for which the Inhibition was 12.52% in the assay with Klebsiella pneumoniae, 4.28% in the assay with Candida albicans and -1.42% with Cryptococcus neoformans.

With `NS(=O)(=O)c1cc2c(cc1Cl)N=CNS2(=O)=O` [CHLOROTHIAZIDE], the results for the Inhibition in the assay on Klebsiella pneumoniae, with Candida albicans and in the assay on Cryptococcus neoformans were 4.1%, 4.39% and -0.92%, respectively.

In the case of `CN(C)CCN(Cc1ccccc1)c1ccccn1.Cl` [TRIPELENNAMINE HYDROCHLORIDE], the Inhibition in the assay on Klebsiella pneumoniae worked out at 2.28%; in the assay with Candida albicans, 5.56%; in the assay on Cryptococcus neoformans, 2.92%.

For `COc1nc(C)nc(Cl)c1NC1=NCCN1.Cl` [MOXONIDINE HYDROCHLORIDE], the Inhibition in the assay on Klebsiella pneumoniae was found to be 3.54%; in the assay on Candida albicans it was 3.01%; in the assay on Cryptococcus neoformans it was 0.52%.

Take `CC(COc1ccccc1Cc1ccccc1)N1CCCCC1.O=P(O)(O)O` (stereo unspecified): the Inhibition with Klebsiella pneumoniae was determined as 14.21%; in the assay on Candida albicans it was 3.69%; in the assay on Cryptococcus neoformans, 0.43%.
